# From PubChem BioAssay
# ERa coact inh – blocks coactivator binding to human estrogen receptor alpha. TR-FRET ER-alpha LBD / SRC-1 peptide, estradiol-bound. inhibition, % at 25.6 µM. 1.7% of 86,000 active. AID 629; in the data active = inhibition above about 50%;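 also: 0% = receptor plus peptide control and 100% = peptide only without receptor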
# ERb SRC1 inh – ER-beta (human) coactivator binding inhibition; inhibition, % at 25.6 µM; 1.3% of 86,000 active; TR-FRET ER-beta LBD / SRC1-Cy5 peptide binding; receptor agonist-loaded with 1 µM estradiol;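 active = compounds whose percent inhibition of the receptor-coactivator binding signal exceeds about 50% in the single-dose screen, limit read from the data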;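 also: 0% = receptor plus peptide wells without compound and 100% = peptide-only wells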
# Target sequence (Q92731 whole entry, looked up, the tested form may be a part): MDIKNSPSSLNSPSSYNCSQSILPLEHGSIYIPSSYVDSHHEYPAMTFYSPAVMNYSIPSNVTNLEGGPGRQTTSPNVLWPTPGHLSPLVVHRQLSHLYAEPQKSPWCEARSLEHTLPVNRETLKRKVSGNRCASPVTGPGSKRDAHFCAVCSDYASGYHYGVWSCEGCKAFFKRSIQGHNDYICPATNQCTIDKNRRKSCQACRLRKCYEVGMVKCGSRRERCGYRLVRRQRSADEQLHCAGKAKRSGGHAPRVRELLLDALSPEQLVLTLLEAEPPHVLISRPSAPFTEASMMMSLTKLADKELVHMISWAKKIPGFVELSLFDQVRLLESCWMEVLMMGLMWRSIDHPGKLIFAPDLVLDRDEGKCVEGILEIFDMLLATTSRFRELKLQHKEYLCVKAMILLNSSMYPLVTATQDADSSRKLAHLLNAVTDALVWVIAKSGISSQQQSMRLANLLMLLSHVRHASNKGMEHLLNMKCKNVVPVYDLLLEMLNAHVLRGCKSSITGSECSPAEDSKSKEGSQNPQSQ
# MT1-MMP txn act – MT1-MMP promoter transcription activation. 0.16% of 86,000 active. AID 750. activation factor at 10 µM. HT1080 MT1-MMP promoter luciferase reporter, luminescence, overnight; hits give high values;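 active = activation factor of at least 2 for MT1-MMP transcription at 10 µM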
# DAT uptake mod – modulates human dopamine transporter uptake under cocaine; Q01959; LLC-PK1 hDAT cells, [14C]-dopamine uptake with cocaine IC80; actives deviate in either direction; B-score at 10 µM; 1.3% of 110,000 active;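 active = Z score or B-score, a plate-position-corrected score, falls beyond the plate's 99.7% confidence bounds, in either direction; inactive = both scores lie inside the 99.7% bounds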;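 also: scored against the spread of the other compound wells on the same plate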
# ERa SRC1 pot – ER-alpha (human) coactivator binding potentiation | P03372 | TR-FRET ERalpha-LBD/SRC-Cy5 coactivator binding, 2 h; 100 = basal binding, no effect | coactivator binding (% of control), % at 25.6 µM | 1.3% of 86,000 active | AID 639; in the data active = activity above about 200%;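 also: binding measured in presence of low estradiol as agonist stimulus; 0% = peptide alone without receptor and 100% = receptor with peptide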
# * = called active by the depositor; . = no result given; + = active, no number; [ ] = another dose, or the depositor's remark. Only some compounds are listed: those with a hit (about 3.8% of all), similar ones and a draw of the others.
SMILES,ERa coact inh,ERb SRC1 inh,MT1-MMP txn act,DAT uptake mod,ERa SRC1 pot
CCCCNC(=O)[C@H](CSCc1ccccc1)N1Cc2ccccc2C1=O,.,.,.,0.176,.
COC(=O)[C@@H]1C[C@@]2(O)[C@H](O)[C@H](O)[C@H](O)C[C@H]2N1Cc1c(F)cccc1Cl,.,.,1,.,.
Cn1c(C(=O)NCCCN2CCOCC2)cc2c(=O)n(C)c3ccccc3c21,8.3,-3.3,1.1,0.865,117.0
CCCCn1c(NC(=O)CC)c(C#N)c2nc3ccccc3nc21,72.1*,43.0,1,0.277,221.2*[fluorescence artefact?]
Cc1ccc(-c2nnc(-c3ccc(NC(=O)c4ccco4)cc3)o2)cc1,21.8,12.4,1.1,0.431,455.0*
Nn1c(Nc2ccccc2)nc2sc3c(c2c1=O)CCC3,8.1,10.5,1.9,3.65*,112.2
O=C(Nc1cccc(-c2cnc3ccccc3n2)c1)c1cccc(NC(=O)c2ccco2)c1,59.2*,35.4,1.2,0.103,243.8*[fluorescence artefact?]
COC(=O)C1=C(C)N(CCCC(=O)O)C(=O)NC1c1ccc(C#N)cc1 (stereo not drawn),.,.,1.1,-1.04,.
COc1ccccc1CCNCc1ccc(OC)c(OCc2ccccc2)c1,.,.,.,-0.019,.
COc1ccc(CCn2c(=S)[nH]c3cc(C(=O)NCc4ccco4)ccc3c2=O)cc1OC,71.5*[fluorescence artefact?],54.8*[fluorescence artefact?],0.8,.,87.8
O=C1C(c2c(O)[nH]c3ccccc23)=Nc2ccccc21,.,.,.,-0.653,.
CO[C@@H]1O[C@@H]2COC(c3ccccc3)O[C@@H]2[C@@H](OC)[C@@H]1O (stereo partly drawn),-7.7,-5.5,1.3,-0.992,108.4
CCCNC(=O)c1ccc(-c2nc3ccccc3s2)s1,54.5*,62.2*,0.6,.,72.9
Cc1cc(OC(=O)c2ccco2)c2c(C)cc(=O)oc2c1,5.5,5.2,1.1,0.326,272.4*
O=S(=O)(c1cccc(-c2cn3cccnc3n2)c1)N1CCOCC1,-14.2,-6.1,1.1,-0.87,88.1
CCC(=O)Nc1ccc(C(=O)Cn2nc(C(=O)O)c3ccccc3c2=O)cc1,77.1*[fluorescence artefact?],60.6*,1,.,51.4
CN(C(=O)CN1CCC(NC(=O)C2CCCCC2)CC1)C1CCCCC1,1.8,3.1,1,-1.14,211.1*[fluorescence artefact?]
c1coc(-c2nnc3sc(Cc4cccs4)nn23)c1,86.5*[fluorescence artefact?],67.1*,0.9,1.67,49.3
COc1ccc(CNC(=O)c2ccc(Br)o2)cc1,.,.,.,0.0123,.
C=C(CC1([C@@H](NP(=O)(c2ccccc2)c2ccccc2)[C@H]2C[C@@H]2CCCC)CC1)c1cccc(OC)c1,.,.,1,.,.
CC1CC(=O)c2cnc(NCC3CCCO3)nc2C1 (stereo not drawn),3.1,3.2,1.2,0.0957,101.6
COc1ccc(-c2noc(CSc3nnc(Cc4ccccc4)n3-c3cccc(C)c3)n2)cc1OC,2.2,-1.1,1.1,1.59,+[fluorescence artefact?]
CC(=O)CSc1nnc(-c2ccncc2)n1C,.,.,.,0.412,.
Fc1ccc(CSc2ncnc3c2oc2ccccc23)cc1,44.2,56.1*[fluorescence artefact?],0.9,.,192.4
CCOc1ccc(C(=O)c2cc([N+](=O)[O-])ccc2Cl)cc1,.,.,.,-1.68,.
SMILES,ERa coact inh,ERb SRC1 inh,MT1-MMP txn act,DAT uptake mod,ERa SRC1 pot
CCCCn1c(SCC(=O)N2CCC(C)CC2)nc2cc(S(N)(=O)=O)ccc21,5.5,-3.1,1.3,3.28*,79.1
C=CCSC1=N/C(=C\C=C\c2ccco2)C(=O)S1,78.3*,63.8*,1.1,-0.97,62.8
Cc1ccc(-c2noc(CSc3nnc(Cc4ccccc4)n3-c3cccc(C)c3)n2)cc1,-4.7,-0.4,1.1,0.744,75.7
Cn1c(C(=O)NCCN2CCCCCC2)cc2c(=O)n(C)c3ccccc3c21,71.9*[fluorescence artefact?],34.8,1.1,-0.0686,177.6
Cc1nc(SCC(=O)O)c2oc3ccccc3c2n1,-0.7,-0.7,1,0.73,107.4
N#Cc1c(N)nc(SCc2ccccc2)c(C#N)c1-c1ccco1,8.7,46.8,1.1,-0.0125,213.2*
